Here are results for 36 molecules from PubChem BioAssay.

Each structure is given as a SMILES string.

For this assay, the system named is Noggin (protein binding on small-molecule microarray). Description: Noggin binders on small-molecule microarray, primary screen, biochemical, 635/667 nm fluorescence (AID 1095).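 Also: score merges 667 nm feature fluorescence with signal to noise over triplicate slides.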 The following applies: 635 nm fluorescence, higher = more signal.
For the molecule `COc1ccc(C(O)C2C=CC3C(=O)N(c4ccccc4)C(=O)C3N2Nc2ccc(C#N)cc2)c2ccccc12` (stereo unspecified), the composite z-score was 0.238. For the molecule `COCCOC(=O)N1C(=O)[C@@]2(c3ccccc31)[C@H](C(=O)N1CCN(c3ncccn3)CC1)[C@H]1C(=O)O[C@H](c3ccccc3)[C@H](c3ccccc3)N1[C@@H]2c1ccc(OCCO)cc1`, the composite z-score came out at 0.57. With `CC=CC(O)C1C=CC2C(=O)N(c3ccccc3)C(=O)C2N1Nc1ccccc1` (stereo unspecified), the composite z-score was found to be 0.0919.

Regarding `Cc1ccc(S[C@]2(C(=O)NCC(F)(F)F)CC(=O)N(Cc3ccccc3)[C@@H]2c2ccc(CO)cc2)cc1`, the composite z-score was -0.92. Take `[N-]=[N+]=Nc1ccccc1C[C@@]1(C(=O)O)N=C(c2ccc(OCCCO)cc2)O[C@@H]1c1ccccc1`: the composite z-score was -0.272. Under `COCCCNC(=O)[C@]1(Cc2ccccc2CN=[N+]=[N-])N=C(c2ccc(OCCCO)cc2)O[C@@H]1c1ccccc1` stands 0.348; under `CC(C)OC(=O)CC(=O)CC(O)c1cccc(C#N)c1` (stereo unspecified), -0.412; under `CCCC=C(CCC)[C@@H](NP(=O)(c1ccccc1)c1ccccc1)c1ccc(C(F)(F)F)cc1`, -0.13. Turning to `CCCN1C(=O)[C@]2(Cc3ccccc3)N=C(c3ccc(OCCCO)cc3)O[C@@H]2c2ccccc21`, the composite z-score turned out to be 1.74.

In turn, `C[C@]12C(=O)N(CCCCCCO)[C@@H]3C(=O)N(c4ccc(Cl)cc4)CC=CC31O[C@@H]1/C=C\CCCOC(=O)C12` (stereo partly specified) showed a composite z-score of -0.463. For `COCCOC(=O)N1C(=O)[C@@]2(c3ccccc31)[C@H](c1ccc(OCCO)cc1)N1[C@H](c3ccccc3)[C@H](c3ccccc3)OC(=O)[C@H]1[C@@H]2C(=O)Nc1nc2ccccc2s1`, the composite z-score was 0.396. With `C=CCN1Cc2ccccc2C[C@@]2(N=C(c3ccc(OCCCO)cc3)O[C@H]2c2ccccc2)C1=O`, the composite z-score came out at 1.04. Turning to `CN(C)CCCCNC(=O)[C@H]1C[C@H]2C(=O)N3CCC[C@H]3C(=O)N2[C@H]1c1ccc(O)cc1`, the composite z-score is -0.439. In turn, `COC1(C)CN(Cc2ccccc2Br)[C@H](/C=C/c2ccccc2)[C@H](Cc2ccccc2)O1` (stereo partly specified) yielded a composite z-score of -0.391. Under `COc1cc(OC)c(C(O)C2C=CC3C(=O)N(c4ccccc4)C(=O)C3N2Nc2ccc(C#N)cc2)cc1Br` (stereo unspecified) stands -0.109; under `O=C(O)[C@]1(Cc2ccccc2)N=C(c2ccc(OCCCO)cc2)O[C@@H]1c1ccccc1`, -0.849. Turning to `O=C1c2ccccc2[C@@]2(Cc3ccccc3N(C3CC3)C2=O)[C@H](c2ccc(CO)cc2)N1C1CCCCC1`, the composite z-score was -0.699. Take `COCCOC(=O)N1C(=O)[C@@]2(c3cc(C#CCC(C(=O)OC)C(=O)OC)ccc31)[C@H](c1ccc(OCCO)cc1)N1[C@H](c3ccccc3)[C@H](c3ccccc3)OC(=O)[C@H]1[C@@H]2C(=O)N1CCN(c2ncccn2)CC1`: the composite z-score was 1.17.

The molecule `O=C1O[C@@H](c2ccccc2)[C@@H](c2ccccc2)N2[C@@H](c3ccccc3OCCO)[C@]3(C(=O)Nc4ccc(C#CCCO)cc43)[C@@H](C(=O)N3CCN(c4ncccn4)CC3)[C@H]12` gave a composite z-score of 0.207. On to `COc1cc(CO)cc(I)c1O[C@H]1C=C(C(=O)NCCO)C[C@@H](N(CC2CCCCC2)C(=O)c2ccc(C(F)(F)F)cc2)[C@@H]1O`, for which the composite z-score is 0.586. `Cc1c(NC(=O)/C(C#N)=C/C=C/c2ccccc2[N+](=O)[O-])c(=O)n(-c2ccccc2)n1C` showed a composite z-score of 0.148. Under `CCC[C@@H]1C[C@@]1(CCC)[C@@H](NP(=O)(c1ccccc1)c1ccccc1)c1ccc(Cl)cc1` stands 0.112. To `C=CCN1C(=O)[C@]2(CC=C)N=C(c3ccc(OCCCO)cc3)O[C@@H]2c2ccccc21` belongs 1.33; to `O=C1c2ccccc2[C@](Cc2ccccc2I)(C(=O)NCCN2CCOCC2)[C@H](c2ccc(CO)cc2)N1Cc1ccccc1`, 0.406; to `COC(=O)[C@@]1(Cc2ccc(F)cc2)[C@H]2c3cc(C(=O)N4CCCC4)n(CCc4c[nH]c5ccc(OC)cc45)c3C[C@H]2CN1C(=O)c1ccccc1`, 1.26. To `O=C1c2ccccc2[C@](Cc2ccccc2I)(C(=O)NCc2ccccc2)[C@H](c2ccc(CO)cc2)N1C1CCCCC1` belongs 1.32; to `COCC(=C=CC[C@H](O)c1cccc(OCCO)c1)C[C@H](O)c1ccccn1`, 0.704; to `CN1C2C=C(CCCO)C(C3C(=O)N(C(N)=O)C(=O)C32)C1c1cccs1` (stereo unspecified), -0.23. In turn, `CN(C)CCCNC(=O)[C@@H]1c2ccccc2C(=O)N(Cc2ccc(OC(F)(F)F)cc2)[C@H]1c1ccc(CO)cc1` came in with a composite z-score of 0.912.

`CC(C)(C)OC(=O)CC[C@]1(C(=O)NCCN2CCOCC2)N=C(c2ccc(OCCCO)cc2)O[C@H]1c1ccccc1` displayed a composite z-score of -0.316. The molecule `CC(C)CNC(=O)[C@@H]1c2ccccc2C(=O)N(Cc2cc(F)cc(C(F)(F)F)c2)[C@H]1c1ccc(CO)cc1` returned a composite z-score of 0.179. Consider `C=C(/C(=C/C[C@@H](OC(=O)c1ccncc1)c1ccc(OCCO)cc1)c1cc(C(=O)OC)ccc1OC)C(C)C`, for which the composite z-score was found to be 0.89. Under `C=C(CCCC)/C(=C/C[C@@H](OC(=O)c1ccncc1)c1cccc(OCCO)c1)c1cnc2ccccc2c1` stands 1.55; under `C=CCOC(=O)[C@H]1[C@@H]2C(=O)O[C@@H](c3ccccc3)[C@@H](c3ccccc3)N2[C@@H](c2ccc(OCCOC(=O)[C@H]3C[C@H]4C(=O)N[C@@H](Cc5ccccc5)C(=O)N4[C@H]3c3cccc(OCCO)c3)cc2)[C@]12C(=O)Nc1ccc(I)cc12`, 1.91.

Take `Cc1ccc(S[C@]2(C(=O)NC3CC3)CC(=O)N(Cc3ccccc3Cl)[C@@H]2c2ccc(CO)cc2I)cc1`: the composite z-score was determined as 1.34. Under `C[C@@H]1ON(c2ccc(C(=O)OC(C)(C)C)cc2)[C@H](c2ccc(Br)cc2)[C@H]1C(=O)N1C(=O)OC[C@H]1Cc1ccccc1` stands 0.633.
